Laboratory results from ChEMBL document CHEMBL3988442, “University of Dundee, Small-Polar-MMV Screening Library” (2021).
Screen size: about 48,000 compounds; about 13,000 (27%) showed an effect of 50% or more. The list shows a part of the results.

These compounds were tested on Wolbachia pipientis (assay: Anti-Wolbachia Cell-Based Screen). Conditions: 5 µM.
Type: functional
Design: scale not given: in the data most compounds retested in dose-response had high values

SMILES	Percent Effect [%]
CC(C)CNC(=O)c1ccc(NC(=O)NC(C)C)cc1Cl	-2.856
CC(C)(C)CN1CCOC[C@H]1c1nc(-c2cccc(F)c2)c[nH]1	4.483
CN1CCN(C2CCN(CCOc3ccc(Cl)cc3)CC2)C1=O	110.5
CC(=O)N1CCOCC(Cc2ccc3c(ccn3C(C)=O)c2)C1 (stereo not drawn)	130
CC(C)c1nn(C)c(N(C)C)c1CNCc1ccc2c(c1)OCO2	-1.149
COCCN(C)C[C@H]1C[C@@H](CO)CN(C(=O)c2ccn(C)c(=O)c2)C1	96.22
CCOC(C(=O)N1CCn2c(CC)nnc2C1)c1ccccc1 (stereo not drawn)	26.72
Cn1ccnc1CN1CCC(CCC(=O)Nc2ccccc2Cl)CC1	11.71
Cc1cc(C(=O)N2CCc3ncnc(-c4cnn(C)c4)c3CC2)c(C)o1	88.25
CN(C)C(=O)CNC(CC(F)(F)F)c1ccc(Cl)cc1 (stereo not drawn)	1.329
Cn1ccnc1-c1cccc(NC(=O)NCC(=O)NC(C)(C)C)c1	-2.22
CN1CCN(c2ccc(NS(=O)(=O)c3ccc(Cl)s3)cc2C(=O)O)CC1	118.1
CCc1nc(C)c(C(C)N(C)CCOC)s1 (stereo not drawn)	-4.092
COCCc1noc(CN2CCCC2Cn2cccn2)n1 (stereo not drawn)	82.73
COc1ccc(Br)c(C(=O)NCC2CCN(S(=O)(=O)C3CC3)CC2)c1	-4.78
O=C(c1cnc(C2CC2)s1)N1CCCC(n2cccn2)C1 (stereo not drawn)	6.794
CCn1ncc2c1CN(CCc1cccc(Cl)c1)CC2COC.O=C(O)C(F)(F)F.O=C(O)C(F)(F)F (stereo not drawn)	128.6

SMILES	Percent Effect [%]
Cc1nn(C)c(C)c1C(C)NC(=O)c1cc(CN2CCC(O)CC2)on1 (stereo not drawn)	-4.084
CC(C)C[C@H](NC(=O)c1cc(-c2cccn2C)n[nH]1)C(N)=O	6.399
COc1cccc(S(=O)(=O)CCN2CCN(CCO)CC2)c1	9.306
O=C1N(c2ccsc2)CCC12CCCN(c1ccccn1)C2 (stereo not drawn)	116.3
COC(=O)CCNC(=O)c1ccoc1CN1c2ccccc2CC1C (stereo not drawn)	-5.639
CCN(Cc1cnn(C)c1)C(=O)c1cc2ccccc2c(=O)[nH]1	2.375
c1ccc(C(c2ccccc2)N2CCN(CCn3cncn3)CC2)cc1	0.8212
Cc1nc(CN2CCc3nc(N4CCCC4)nc(NC(C)C)c3C2)cs1	-7.957
CCNC(=O)C1CCCN1S(=O)(=O)c1sc(=O)[nH]c1C (stereo not drawn)	-8.251
O=S(=O)(NCCc1c[nH]c2cc(F)ccc12)C1CCOC1 (stereo not drawn)	22.23
CCc1cc(CN2CCC(CCC(=O)Nc3ccccc3Cl)CC2)on1	3.381
CC1=Nc2c(c(=O)[nH]n2C(C)C)C(c2ccccc2)S1 (stereo not drawn)	3.045
Cc1ccc(S(=O)(=O)N2CCCC3(CCCN3S(C)(=O)=O)C2)cc1F (stereo not drawn)	98
O=C(NCc1cc2ccccc2s1)c1cc(CN2CCCC(O)C2)on1 (stereo not drawn)	4.701
CCOCC(=O)N1CCC(c2nccn2CC2CC2)CC1	4.34
Cn1cnnc1SCc1cc2c(cc1Br)OCO2	98.1
